Inconclusive results are not listed. Where a call stands in place of a potency, no number is given. Calls of active or inactive are those of the source. Calls follow the shape of the dose curve; as a rule, active = well fitted inhibition curve with a large enough effect; inconclusive = small, poorly fitted or top-dose-only effect; inactive = no such curve, though single readings can be large or run the other way.

This is an account of results in PubChem BioAssay (NCATS).

For the assay, the system named is Zika virus NS2B-NS3 protease (linked construct). The assay is described as follows: Primary screen NINDS Rhodamine qHTS for Zika virus inhibitors (AID 1347160). Also: nearly all actives have a fitted effect of over 55% in size. The settings on record: purified NS2B-NS3 protease, Rhodamine110 substrate fluorescence; series mostly up to 33.1 µM. In a few lines:
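Single-chain NS2B-NS3 protease, 25 nM, pH 8.0; compounds preincubated 15 min. Activity: Rhodamine110 release from 1.5 microM substrate over 15 min, room temperature, data fitted to 4-parameter Hill.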
(In general: Quantitative high-throughput screening tests each substance at several concentrations.)
On to `CCc1cccc2c3c([nH]c12)[C@@](CC)(CC(=O)O)OCC3`, for which the Potency result is “inactive”. Regarding `COC(=O)C1=CO[C@@H](O[C@@H]2O[C@H](CO[C@@H]3O[C@H](CO)[C@@H](O)[C@H](O)[C@H]3O)[C@@H](O)[C@H](O)[C@H]2O)[C@@H]2C(CO)=CC[C@H]12`, the Potency entry was “inactive”. Regarding `CC(C)C1NC(=O)C2CCCN2C1=O` (centres undefined), the Potency result was “inactive”. Take `COc1cnc(-n2cnc(C)n2)c2[nH]cc(C(=O)C(=O)N3CCN(C(=O)c4ccccc4)CC3)c12`: the Potency result was “inactive”.

In the case of `CC1(C)CC[C@]2(C(=O)O[C@@H]3O[C@H](CO)[C@@H](O)[C@H](O)[C@H]3O)CC[C@]3(C)C(=CCC4[C@@]5(C)CC[C@H](OC6OC(C(=O)O)C(OC7OC(CO)C(O)C(O)C7O)C(O)C6O)C(C)(C)C5CC[C@]43C)C2C1` (some centres undefined), the Potency entry is “inactive”. For the molecule `C=CC1(C)CC2CCC3C(C)(C(=O)O)CCCC3(C)C2=CC1=O` (centres undefined), the Potency entry is “inactive”. Take `O=C(O)/C=C/c1ccc2occc2c1O[C@@H]1O[C@H](CO)[C@@H](O)[C@H](O)[C@H]1O`: the Potency result was “inactive”. As for `C[C@@H]1O[C@@H](O[C@H]2[C@H](O)[C@@H](O)[C@H](OC[C@H]3O[C@@H](OC(=O)[C@]45CCC(C)(C)C[C@H]4C4=CCC6[C@@]7(C)C[C@@H](O)[C@H](O)[C@@](C)(CO)C7[C@H](O)C[C@@]6(C)[C@]4(C)CC5)[C@H](O)[C@@H](O)[C@@H]3O)O[C@@H]2CO)[C@H](O)[C@H](O)[C@H]1O` (some centres undefined), the Potency entry was “inactive”.

Consider `O=C(NCCN1CCCC1)c1cc(-c2ccc(CN3CCOCC3)cc2)nc2ccc(F)cc12`, for which the Potency result is “inactive”.

On to `COC(=O)C1=CO[C@@H](O[C@@H]2O[C@H](CO)[C@@H](O)[C@H](O)[C@H]2O)[C@@H]2[C@@H](CO)[C@@H](O)C(O)[C@H]12` (some centres undefined), for which the Potency entry is “inactive”. As to `C/C(=C\C(=O)C[C@@]12C(=O)O[C@]3(C)CC[C@H]1C[C@H]23)C(N)=O`, the Potency entry is “inactive”. `C=C1[C@@H]2CC[C@@]3(C)[C@H](c4ccoc4)OC(=O)C[C@]13O[C@H]1CC(=O)C(C)(C)[C@H](C(O)C(=O)OC)[C@]12C` (some centres undefined): the Potency entry was “inactive”.

Consider `COc1ccc(/C=C/C(N)=O)cc1OC`, for which the Potency result is “inactive”. Under `Cc1cc(CO)c(O)c(C(=O)CC2CC(=O)NC(=O)C2)c1` stands “inactive”.
